Measurements published in the supplement of paper PMC6555819.

Columns and labels:
Assay in all cases: PBM binding z-score (relative to random genomic background probes); higher = stronger binding; sequences stand for … in GC…GCGATTGACAGCGTAGAATGAAGG
[1] = tested on: RARb homodimer (NR concentration 270 nM)
Outline: (§1)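 Scanned fluorescence from custom Agilent 4×180K protein-binding microarrays was regression-normalized. Binding z-scores use random background probes as reference. Ligand-free nuclear receptor dimers were incubated on the arrays for 1 h and detected with antibodies against each partner (one per run).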

[2] = tested on: RARg:RXRa (NR concentration 270 nM, RXRa partner concentration 90 nM)
Outline: as §1

[3] = tested on: RARg homodimer (NR concentration 270 nM)
Outline: as §1

[4] = tested on: RXRa DBDmut IVT, anti-RXR (DBD mutation: RXRa K156A/R161A, NR concentration 90 nM)
Outline: as §1

[5] = tested on: RXRa homodimer (NR concentration 180 nM)
Outline: as §1

[6] = tested on: THRa:RXRa (NR concentration 90 nM, RXRa partner concentration 90 nM)
Outline: as §1

[7] = tested on: THRa homodimer (NR concentration 90 nM)
Outline: as §1

[8] = tested on: VDR homodimer (NR concentration 270 nM)
Outline: as §1

Row | Sequence | PBM binding z-score [1] | PBM binding z-score [2] | PBM binding z-score [3] | PBM binding z-score [4] | PBM binding z-score [5] | PBM binding z-score [6] | PBM binding z-score [7] | PBM binding z-score [8]
1 | GATACAGGGTCAGCTAGAGGCCAAAGTATGGAAA | 3.52 | 7.25 | 5.27 | 1.21 | 4.76 | 3.25 | 0.447 | 1.3
2 | TCTCGCAGGCCAGAGGGTCACTCAAGAGGTACGG | 2.75 | 2.79 | 2.32 | 0.313 | 2.76 | 1.73 | 0.0741 | 0.536
3 | CCGACTGGGGCAGAAACGTTACCATACCATCCGG | -0.276 | -0.119 | -0.0645 | -0.654 | -0.341 | -0.691 | -0.735 | -0.552
4 | CCTAGCAGGCCTGGGTCACTCAAGCATTTCGCTT | 1.69 | 1.25 | 0.967 | -0.144 | 0.958 | 1.48 | 0.229 | -0.269
5 | CCTCGGAGGACAACAGGAGGTCTGAGCTGCCAGA | 0.507 | 0.123 | 0.881 | -0.213 | -0.493 | 0.56 | -0.246 | -0.289
6 | TTACCAAGGTGAAAGGTGGTTGATGCACGCCTTG | 0.622 | 0.898 | 0.626 | -0.437 | 1.61 | 1.73 | 0.529 | -0.166
7 | CGTACTAGGTCAAGGACAGTGAATCTCCGCACGC | 3.14 | 3.81 | 4.64 | 1.21 | 2.53 | 3.22 | 2.42 | 0.444
8 | ACTGACAGGTGATGAAGGTAACTCAGGCTATCAT | -0.0164 | 0.199 | 0.358 | -0.478 | 0.16 | 0.769 | -0.122 | -0.152
9 | GCTATTAGTTGAAGGGGCAACCGAATGATTCTCG | 0.855 | 0.206 | 0.529 | 0.928 | 0.206 | 0.0187 | -0.194 | 0.212
10 | TAGCCTAGGTCATGGGCCAGTCTACCACGCGAAC | 2.8 | 4.32 | 4.43 | -0.0274 | 3.69 | 2.93 | 1.09 | 0.0195
11 | TTACCAAGGTGAAGGTCATTGATCCCTCTGTAGA | 3.83 | 3.84 | 3.53 | 1.15 | 4.16 | 3.41 | 1.74 | 2.17
12 | TCATATAGGTAAATGCTAGGTGAAAGCCCGATCT | 0.272 | 0.503 | 0.325 | 1.5 | 0.914 | 1.29 | 0.116 | -0.161
13 | CGAACTAGGTCATTGACAGAACAGTGAATAGTAA | 2.34 | 3.64 | 4.15 | 2.74 | 2.46 | 2.47 | 0.922 | 1.15
14 | CGAACTAGGTCATTGACAGGACTGTGAATAGTAA | 2.4 | 3.66 | 4.03 | 2.31 | 2.35 | 2.49 | 0.524 | 0.706
15 | CGTTACGGGTCACTGACAGGTTATAGCATTTGGA | 3.43 | 5.78 | 4.8 | 1.74 | 5.12 | 3 | 0.0977 | 0.672
16 | CCTTCTGGGCCACGAAAGGTCATTGATTCAGTGA | 4.62 | 4.94 | 4.61 | 0.819 | 5.38 | 4.04 | 0.878 | 2.42
17 | CGTCAATGTTCAAGGTAACGTAACAGAAAGCAGC | -0.0496 | 0.0962 | 0.453 | 0.148 | 0.198 | 1.56 | 1.19 | 0.0285
18 | CAGCCTAGGTCAGGGTCAGTATAGGAGGAACGTT | 4.16 | 4.27 | 4.84 | 0.854 | 3.67 | 3.39 | 1.53 | 1.31
19 | TCTAGCAGGCCAGTGGGTCACTCAAGAGGTACGG | 1.64 | 1.37 | 1.24 | -0.186 | 1.18 | 0.549 | -0.701 | -0.424
20 | TCGTGTAGGTTACCAATGGGGCATTCAGCTTTCT | 1.15 | 1.46 | 0.613 | 0.901 | 0.634 | 0.276 | 0.371 | -0.0857
21 | CGAACTAGGTCAAGTACAGTGAATCTCCGCACGC | 3.33 | 4.45 | 5.13 | 2 | 3.13 | 3.03 | 1.56 | 1.45
22 | AGAGTGAGGTTATTAAGATCAGGGAATTGCGGTC | 1.42 | 1.12 | 0.991 | 1.56 | 1.82 | 2.12 | 1.33 | 1.97
23 | TTACCAACGTGAAGGTCGTTGATCCCTCTGTAGA | 1.24 | 0.301 | 0.15 | 0.665 | 1.17 | 1.04 | 0.438 | 1.3
24 | CGTCCAAGGTCAATGCTAGGGCAGTGAAAGCATT | 4.25 | 6.47 | 6.26 | 3.44 | 4.5 | 3.96 | 1.89 | 1.93
25 | ACTATTAGTTGAGACGAGGGTAACCGATAGGTTG | 0.218 | 0.256 | 0.596 | 0.227 | 0.443 | 1.55 | -0.208 | 0.283
26 | GCTAGTTGGTCAGTAAAACGTCACACACCGGTCG | 0.309 | -0.139 | 0.216 | -0.207 | -0.264 | -0.444 | -0.619 | -0.255
27 | GCGACTGGGGCATCCGCAGGTTACCATAACTTAA | 0.945 | 1.31 | 0.446 | 0.00577 | 0.41 | 1.21 | -0.198 | -0.454
28 | CCTTACGGGTCAAGGTTCTAGCACGGGTGGTACG | 3.2 | 4.78 | 4.47 | 0.551 | 4.96 | 2.39 | 0.0737 | 1.51
